Screening data deposited in PubChem BioAssay by several laboratories.
SKKanGAS inh: SKKanGAS growth inhibition. S. pyogenes SKKanGAS, kanamycin growth, BacTiter-Glo, 6 h. AID 1662. actives 1.3% (n = 300,000). inhibition, % at 7.5 µM;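 active = mean replicate score, as percent of positive control median, at least 50; inconclusive = mean below 50 but one replicate at or above 50; inactive = mean and every replicate below 50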;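 note: strain carries kanamycin resistance gene driven by streptokinase promoter and grows in 40 µg/ml kanamycin; loss of luminescence reflects streptokinase promoter inhibition or plain growth inhibition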
Platelet DG rel: platelet dense granule release activity; human platelet-rich plasma, SFLLRN dense granule ATP release, luminescence; AID 1663; inhibition, %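 (compounds screened at 7.5 µM in platelet-rich plasma)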; actives 0.22% (n = 300,000);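 active = mean replicate score, as percent of positive control, at or above 50; inconclusive = mean below 50 but at least one replicate at or above 50; inactive = mean and every replicate below 50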
Calb FLC: affects C. albicans growth with fluconazole; growth inhibition, % (concentration not given with the values); actives 0.57% (n = 300,000); C. albicans CaCi-2 (fluconazole-resistant clinical isolate) + fluconazole, Alamar Blue growth, 48 h; AID 1979;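 active = growth inhibition above about 58% in most replicates, limit read from the data, passing the limit was not always enough; inconclusive = exactly half the replicates above a set limit; inactive = most replicates below a set limit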;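 note: all wells also contain fluconazole at 8 µg/ml as a sub-toxic cotreatment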
PolyA inh: inhibitors of polyadenylation in S. cerevisiae | S. cerevisiae SKY197-pL101 polyadenylation reporter, beta-gal luminescence; efflux-impaired pdr1/pdr3 knockout yeast; score 100 = 6 SD above DMSO | activity score, % at 12 µM | actives 0.02% (n = 300,000) | AID 1875;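 active = lowest replicate activity score at least 50, where 100 means six control SD above control mean; inconclusive = lowest score under 50 but half or more replicates reach 50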;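 note: yeast exposed to compound for 9 h at 30 °C; higher score means more reporter readthrough which indicates perturbed polyadenylation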
Yeast superoxide: yeast age-related superoxide inhibition as caloric restriction mimetic; S. cerevisiae aged cells, superoxide DHE fluorescence; hits give low values; superoxide response (% of plate mean), % at 10 µM; actives 0.18% (n = 330,000); AID 2690;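 active = superoxide response under a set limit, about three screen SD below normal, cut at about 65% in these data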;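 note: yeast aged for seven days with compound at 30 °C before DHE staining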
Each line names hits and unclear results; the compound was inactive in the other large screens. In the library only some 2% were active in any assay of this set; here they are far more common.

CC(C(=O)Nc1ccc(Cl)cc1Cl)N1C(=O)NC2(CCCC2)C1=O (stereo unspecified)	none
CCc1cc2c(=O)[nH]c(-c3ccccn3)nc2s1	SKKanGAS inh 55.0
CCCCCCCCCC(=O)NNC(=O)c1c(O)c2ccccc2n(CC)c1=O	Calb FLC 113
COc1ccccc1C(=O)NC(CCSC)C(=O)NNC(=O)c1ccccc1O (stereo unspecified)	Yeast superoxide 64 (no result: SKKanGAS inh, Platelet DG rel, Calb FLC, PolyA inh)
c1ccc(CCCCN2C(Nc3ccccc3)=NC[C@@H]2Cc2ccccc2)cc1	none (no result: SKKanGAS inh, Platelet DG rel, Calb FLC, PolyA inh)
COc1ccc(C(=O)OCC(=O)NC2CCCCCCC2)cc1OC	none (no result: SKKanGAS inh, Platelet DG rel, Calb FLC, PolyA inh)
CCOC(=O)C1CCN(C(=O)c2cnn3c(C)cc(C)nc23)CC1	none
COc1cc(O)oc1C=Nc1ccc(C(=O)O)cc1	Platelet DG rel 70
COc1cnc(-c2ccccn2)nc1Sc1cccc(Cl)c1	SKKanGAS inh 67, Calb FLC 91
CC(NC(=S)NC1CCC(C(C)(C)C)CC1)c1ccccc1 (stereo unspecified)	SKKanGAS inh 81
CCCn1ncc(C(=O)NC2CCCN(Cc3ccc(Cl)cc3)C2)c1C (stereo unspecified)	none
O=C(c1ccc(N2CCOCC2)c([N+](=O)[O-])c1)N1CCCC(C(F)(F)F)C1 (stereo unspecified)	none
O=C(COc1ccccc1)Nc1nnc(S(=O)(=O)Nc2ccccc2)s1	none
COc1ccc(-c2n[nH]c(C)c2-c2cnn(-c3ccccc3)c2)c(O)c1C	none
CC1(C)C(O)=C(c2nc3ccccc3[nH]2)C(=N)N1c1ccccc1	Calb FLC 100
CCC(C)Nc1nc(-c2ccccn2)nc2ccccc12 (stereo unspecified)	SKKanGAS inh 89
O=C(NCC1CCCO1)c1nn2c(C(F)(F)F)cc(-c3ccc(Br)o3)nc2c1Br (stereo unspecified)	none
COc1ccc(Nc2cc3n(c(=O)n2)CCc2cc(OC)c(OC)cc2-3)c(C)c1	Platelet DG rel 80
CN1C(=O)/C(=C/c2ccccc2F)Sc2ccc(C(=O)N3CCCC3)cc21	SKKanGAS inh 71
COc1cc(C(=O)COC(=O)c2ccncc2)cc(OC)c1OC	none (no result: SKKanGAS inh, Platelet DG rel, Calb FLC, PolyA inh)
COCCOC1CCN(C(=O)C2CCC(=O)N(CCc3ccccc3)C2)CC1 (stereo unspecified)	none
CCc1nnc(NS(=O)(=O)c2ccc(NCc3cc(Cl)ccc3O)cc2)s1	none
O=c1c2c(n3nnnc3n1Cc1ccccc1)-c1ccccc1CC21CCCC1	SKKanGAS inh 65
Cc1ccc(O)c(-c2cc(-c3cccc(Br)c3)n[nH]2)c1	SKKanGAS inh 100, Calb FLC 99
O=C(CSc1nc2ccccc2c(=O)n1Cc1ccccc1)Nc1ccc(Br)cc1C(=O)O	SKKanGAS inh 52
CC1CN(C)CCC1OC(=O)c1ccccc1 (stereo unspecified)	none
CCOC(=O)N1CCN(C(=O)CSc2nc(=O)n3ccccc3n2)CC1	none
COc1cc(/C=C(\C#N)c2nc3ccccc3s2)cc([N+](=O)[O-])c1O	Calb FLC 88 (no result: Yeast superoxide)
CCCOc1ccc(-c2nc(OC)c3ccccc3n2)cc1	SKKanGAS inh 56
O=C(O)c1ccc(Cl)c(S(=O)(=O)Nc2ccc(OCc3ccccc3)cc2)c1	none
COc1ccc(-c2csc(/C(C#N)=C\c3ccc(O)c([N+](=O)[O-])c3)n2)cc1OC	SKKanGAS inh 95
CC(C)(C)C1CCC2(CC1)CC(=O)c1ccccc1O2 (stereo unspecified)	none
CC1CCCN(C(=O)c2cccc(S(=O)(=O)Nc3cc(C(F)(F)F)ccc3Cl)c2)C1 (stereo unspecified)	Calb FLC 94
CC(=O)Oc1cc2c3c(c1)/C(=C1/SC(=S)NC1=O)C(=O)N3C(C)(C)C=C2C	SKKanGAS inh 82
CCC1CCCCN1CCCNC(=O)C1CCCN(S(=O)(=O)N2CC(C)CC(C)C2)C1 (stereo unspecified)	none
C/C(=N\NC(=O)COc1ccc(C)cc1[N+](=O)[O-])c1cccs1	PolyA inh 98.0
CC(=O)Nc1ccc(NC2=C(Cl)C(=O)c3ccccc3C2=O)cc1	none (no result: Yeast superoxide)
Cc1ccc(S(=O)(=O)N2CCCC2C(=O)O)cc1 (stereo unspecified)	Platelet DG rel 82.6
CCOc1cc(/C=C/c2ccc3cccc([N+](=O)[O-])c3n2)ccc1O	none
CCOC(=O)C(C(=O)OCC)c1cc(Br)c2noc3c2c1C(=O)c1ccccc1-3	SKKanGAS inh 91
O=C(COc1ccccc1)Nc1ccncc1Cl	none
COc1ccc(S(=O)(=O)N2CCCOC2CNC(=O)C(=O)NCCc2ccco2)cc1C (stereo unspecified)	none
O=C(Oc1ccc(OC(=O)C2CCC2)cc1)C1CCC1	none
CCn1c(=O)n(CC)c2cc(N3CCCC3)c(NC(=O)c3cc(Br)ccc3OC)cc21	SKKanGAS inh 65
CCC(C)Nc1nc(-c2cccc(OC)c2O)nc2ccccc12 (stereo unspecified)	none
NC(=O)N(N)c1nc(N2CCCC2)nc(N2CCCC2)n1	none (no result: SKKanGAS inh, Platelet DG rel, Calb FLC, PolyA inh)
CN=c1scc(-c2ccccc2F)n1/N=C/c1ccc(O)c(O)c1O	Platelet DG rel 77.0 (no result: Yeast superoxide)
Cc1nnc(SCC(=O)Nc2nccs2)n(N)c1=O	none
COc1ccccc1N(C(=O)c1ccco1)C(C(=O)NC1CCCC1)c1ccc(N2CCOCC2)cc1 (stereo unspecified)	none
Cc1c(CCC(=O)O)c(=O)oc2c(C)c3occ(-c4ccc(Br)cc4)c3cc12	none
COc1c(CC=C(C)C)c(O)cc2oc(=O)c3c4ccc(O)cc4oc3c12	none
O=C(Nc1cccc(-c2ccc(N3CCOCC3)nn2)c1)c1ccc(Cl)cc1	none
COc1ccccc1Sc1nc(-c2ccccn2)ncc1OC	SKKanGAS inh 83
CCN(CC)CCCNc1nc(N)c([N+](=O)[O-])c(N2CCCCCC2)n1	SKKanGAS inh 66
NS(=O)(=O)c1cccc(NC(=O)COC(=O)c2cc(-c3ccc(Cl)cc3)nc3ccccc23)c1	SKKanGAS inh 91.2
CCOC(=O)c1c(NC(=S)NC)sc2c1CC(C)(C)SC2	Calb FLC 91
O=C(N/N=C/c1ccc(Cl)cc1Cl)c1cccc(N2CCCC2=O)c1	PolyA inh inconclusive
Fc1ccc(CNC(=S)NCc2cccc(Cl)c2)cc1	none
COc1cccc(OC)c1C(=O)NC(=S)NNC(=O)[C@H]1C[C@@H]1c1ccccc1	SKKanGAS inh 79
COc1cc(NC(=O)Cn2nc(C(F)(F)F)c(Br)c2C)cc([N+](=O)[O-])c1	none
Cn1c(NNC(=O)C2CCCCC2)cc(=O)n(C)c1=O	none
CCOC(=O)C1(CCc2ccccc2)CCN(C(=O)Cc2nonc2C)CC1	none
CC(C)c1ccc(NC(=S)N2CCN(S(=O)(=O)c3ccccc3)CC2)cc1	none
Nc1nc(F)nc2c1ncn2[C@@H]1O[C@H](CO)[C@@H](O)[C@@H]1O	none (no result: Calb FLC)
CCOc1ccc(-c2nnc3ccc(SC(C)C)nn23)cc1	SKKanGAS inh 57
C/C(=N\NC(=O)c1nnn(-c2nonc2N)c1CN(C)c1ccccc1)c1ccccc1O	SKKanGAS inh 50
CCOC(=O)[C@@H]1[C@H]2COc3ccccc3[C@@H]2N2C(=O)N(c3cccc(F)c3)C(=O)[C@]12C	none
COc1cccc(C(=O)N(C)CC2CCN(CCc3cccc(C(F)(F)F)c3)CC2)c1	none
